Laboratory results taken from PubChem BioAssay AID1347426 (Functional Genomics Laboratory (NCATS/FGL), 2020).
Screen size: about 31,000 sequences; about 1,400 (4.5%) were called active. This excerpt belongs to a sample that is enriched for actives. Values without a mark were called inactive.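 Rule for the calls: active = median seed-adjusted z-score above 1 or below -1; inactive = the rest.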

Assay: Novel Modifiers of Survival Motor Neuron (SMN) Protein: Gene Identification via Genome-wide siRNA Screen;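 note: luminescence tracks full-length SMN protein made from the SMN2 reporter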
Conditions: HEK293T SMN2-luciferase reporter, siRNA knockdown, 72 h; actives lie on both sides
Summary of the method: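 Each of three siRNAs per gene is reverse-transfected (1 pmol) into reporter HEK293T cells whose luciferase output tracks SMN protein level. After 72 h culture, ONE-Glo luminescence is control-normalized, log10-transformed and MAD-standardized; Common Seed Analysis deprioritizes seed-driven hits.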

Sequence | median seed-adjusted z-score
AGACCUAGCAUGGACCAGATT against GUCY2E | 0.61
CCAUGCUCGUGGUGCACAATT against B3GNT7 | -1.05 (active)
GCUCUACGCAAGGAGAUCATT against BATF | -0.0501
CGUGUUCAGUGGAAUCACATT against NPC1 | -0.195
CGUGUUCCGAGAAAACGAATT against PLEKHM2 | 0.593
AAACUUGCCUGAGUACAAATT against KCNH3 | -0.509
GGCCGUUUGUCAUUCCCUUTT against CBFA2T3 | -0.135
CUAUCGACAUCAAGAGUUUTT against PSPC1 | 0.0612
CCAUGCUCCAGUUAUCUUUTT against SLC10A6 | -0.803
CGAUAACGACAGUAAAUCATT against CACNA2D1 | -0.541
CAGCUACGGAAGAACCUGATT against PHF21A | 0.179
GCAUGUUAUUGAAUUAUCATT against TM9SF2 | 1.09 (active)
CCCACUAUGCAAAAUGUAATT against PCMT1 | 0.139
GAGUAUGCCGUGAAGAUCATT against RPS6KA2 | 0.139
CGCCUACACUCCUACGUGUTT against ZDHHC24 | -0.695
CAUGCUCGUGGGUAACAAATT against RAB25 | -0.04
GAAUGAGGUUGACUUCUAUTT against CASQ2 | 0.4
GUAACUUCCUAUUCACCAATT against EPAS1 | -0.166
CCAUGAUCCUGAUAGGCAATT against PLAT | 0.246
GGAUGUAUUGUCGCCUGUATT against RENBP | 0.587
GCUAGUCUUCUGGAAGUUATT against SRPRB | 0.000693
GGAUAGGAGUCAUCAGCCUTT against SSTR3 | 0

Sequence | median seed-adjusted z-score
GGGAAUUUCUGACCUAGUATT against ABCD3 | -0.24
GCAGCUCACUUAAGGCCUATT against VPS18 | 0.181
CUUCAAGAAUAAGUACGAATT against KRT7 | 0
GAUCUGUGCUAUACUGACATT against EFTUD2 | -1.25 (active)
CUGGAAUGGUUGUCUGGUATT against SERTAD1 | 0.376
GGAUGUGGGUUUACUCUUUTT against SLC1A5 | -0.104
CCAUCCUUAGAGUUCCUUATT against SLC23A3 | -0.254
CCAACAUACUAGUCAAUAATT against EFTUD1 | -1.39 (active)
GCAACAGCAUUGUCCGUGUTT against LRRN2 | 0.324
CUCUUUAGCCGCUUCAUUATT against FMNL1 | -0.3
GGAUCGCCCUGUAUGCUGUTT against LRTM2 | 0.465
CCCUAGAGUAUUACACGGATT against DGKD | 0.35
GACCAUUCGUACUCCUUGUTT against THAP11 | -1.36 (active)
CUAUGACCCUUACCCGUAUTT against FMOD | -1.32 (active)
GAACUGACAUGGGAAGAUUTT against DUOX1 | -1.09 (active)
GCAUGUACGACCAAUGUAATT against NR3C1 | -0.47
CAAGGGCACAGGCACAAAATT against SBK1 | 0.0587
GGCUCUCGUAUGUAACGUATT against USP24 | 0.101
GCUCGAGUGGAAGAACUCATT against GLMN | 0
CAAUGGUACCUAUGACUAUTT against ALG3 | -0.446
CGAGCUACAGGAACAUCUUTT against LSS | -0.302
GAAUAACCGUUGGUUUAAUTT against U2AF1 | 2.08 (active)

Sequence | median seed-adjusted z-score
GCCUUAUGUAUGCACAGAATT against HKR1 | -0.358
CGGAAGGUGUAUGAACUGATT against ICAM1 | 0.345
CAACCAAUAUAGAACUUCATT against RBBP5 | 0.169
GCCUCUCACAUCUAUGGUATT against ITIH4 | 0.64
GGGAGAUCUUCGACUCAUATT against ADRBK1 | 0
CAGAAUAUAUGACAGGAAATT against YY1 | 1.94 (active)
CCAGCAAACUCAACCAACATT against KCNJ6 | -1.6 (active)
AAAUCUUCUUUCGACAACATT against RAB37 | 0.0678
GCCUUCACGUCUGAACAUATT against GAD2 | 0.0588
GAGUGAUUCUAGCCUCUAATT against SEC61A1 | 0.312
AGACCUCCUACGACAUUAATT against BOC | -0.0192
GGAACCCUUUGAUCAAUUUTT against ADAMTS7 | 0.146
GAGUGGACUGUGGAAGAUATT against RCOR1 | -1.13 (active)
GGGAAAGCUGGACUACUAATT against PIK3CB | 0.0911
GAGGUACGCUGGUUCUACATT against DDHD1 | 0
GGUCUGAAACUCUACUAUATT against SHPRH | 0.169
CGCAACUCUUUACACCGUATT against SAMHD1 | -1.33 (active)
CAACAUCUAUGAUUGGAAUTT against RFXANK | -0.0665
CCAUAUUAAUGUCCAUGAUTT against PCDHB7 | 0.365
GACUAUCUUUUUAGGCAAATT against BRIP1 | 0.312
GGACGACUCUGAUCUGGAUTT against DYNC1I1 | -0.716
CGACAAGUCUUCGACCUGATT against DGKZ | 0

Sequence | median seed-adjusted z-score
GGAUGAUUCGGAAGGUGAATT against ZNF467 | 0
CAACUUCACUCAGAACCCATT against MARCO | 0.137
CCAGUUCGCUAUCACCAAATT against MATN1 | -0.271
CUACGGCUUUGGAGAUAUATT against RECQL | -0.905
ACCGUAUUCCUAUAUCUCATT against FOXA3 | 0.128
CAUCAGCUUCCGCAACUUUTT against LRP3 | -1.05 (active)
GAAUCGCAAGGAUAUGAUATT against MSH2 | 0
GACCUUCCACAGUACAUCATT against MAST3 | -0.642
GGAGAACCACAGUUGCUUUTT against IL17RA | -1.29 (active)
GCAUCCCUACGGUUGUUGATT against EIF2B4 | 0
GGUUCUUGCUUACACUCUUTT against ESSPL | 0.328
CUAAGACCAGUAUAGUAAATT against ARF6 | -0.805
GCAUCUAAUACUUAUGGAATT against MS4A4A | 0.296
CGAUUUAUCCGAUGCCCUUTT against CD99 | 0
CUAUGACGACUUAUCCAAATT against ATP5A1 | -0.974
GGUCAGAACAUUCACCGAATT against CFTR | -1.23 (active)
GCAUGUUAUCGAAGGGUUUTT against PHC2 | 0.177
AGAAAGGUUUUACUACAAUTT against POLR2C | -2.95 (active)
GGGUACAACUCUUUGAAGATT against MNAT1 | -0.335
CAUUAUCGAUACUAUGUAATT against PSMD6 | -1.03 (active)
GGAUGAUAUCAACUGCUAUTT against ACVR2A | -0.22
GCAACAGCUCAAAAACGAATT against UAP1 | 0.0411

Sequence | median seed-adjusted z-score
GAAGUAAGUUUGUUGUAGATT against PGAP1 | -0.272
GAGGUUUUCCAGACGGUGATT against EHD3 | 0.569
CAAGCGAAUUAACUAUCUATT against GJB3 | -0.198
GGACCUGAUUGAUGCCGUCTT against PYCR1 | -0.171
CGACAUCUCACUCAUGAAATT against SF3A3 | -2.1 (active)
CACUAGAAAUAACAAUGGATT against TMPRSS11D | -0.0643
GGAUGGAGACUACGAGUUUTT against STK4 | 0.652
CAUCAAAACUUGGAGAGCATT against FN3K | -0.508
UGACCCAGAUUAUCGCCGATT against POLR2I | -3.27 (active)
CAAACAAUAUGAGAGUGUUTT against IL7 | 0.253
GCACCUAUGAGGAAAAUGATT against LAMB2 | 1.12 (active)
GCUGGUACCCUGGAGGAAATT against GNRH2 | 1.13 (active)
GCAACAUCCUCAUUGUAUUTT against MCHR2 | -0.658
CCGGCUACACCUUCCGUAATT against DNAJB8 | -1.09 (active)
AGACUUUAAGGAGAAAACATT against YAF2 | 0
GAAAGAUCCCUAUGGAAAATT against CAMK2G | -0.107
GGAAGUUCAUGCCUCUGGATT against UBA7 | 2.41 (active)
CAGCAGACGUAAAAAUUCATT against MSX2 | -0.406
GGAGGUCUAUAUUAUAAGATT against CFHR4 | -0.0972
CCCAAUCCCUAUUUGAGAATT against ADRA1D | -0.18
